Drawing on PubChem BioAssay, this text covers growth inhibition, inhibition and outcome for 20 compounds.

Each structure is given as a SMILES string. Unmarked numbers belong to inactive results. For some of these results: Results with a measured potency or affinity are listed apart. The source made the active and inactive calls. Unless noted, the rule behind the calls is not given here.

A short description of experiment [1]: antimalarial activity against Dd2 strain (AID 2302;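 active = growth inhibition above 50% at the single 2 µM test dose, taken to imply half-maximal potency below 2 µM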;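 note: 0% = DMSO untreated growth and 100% = chloroquine plus artemisinin killed control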). To be noted: P. falciparum Dd2 in RBCs, LDH growth readout, 72 h; at 2 µM; active compounds read high.
Experiment [2] can be described thus: HepG2 cytotoxicity, primary screen, cytotoxicity control for P. falciparum antimalarial project, cell-based, ATP luminescence (AID 2303;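 active = inhibition above 50%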;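 note: 0% = DMSO wells and 100% = digitonin-killed cells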). To be noted: HepG2 viability, 24-48 h, at 10 µM, active compounds read high.
For experiment [3], the target named is L-lactate dehydrogenase (Plasmodium falciparum (isolate CDC / Honduras)) (UniProt Q27743). Nature of the experiment: PfLDH activity inhibition – cell lysate, 3D7 strain, counter-screen for P. falciparum growth inhibition project (AID 2304).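 Note: 0% = vehicle and 100% = reference inhibitor.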 To be noted: P. falciparum 3D7 crude extract, LDH APAD/NBT absorbance; at 2 µM; active compounds read high.
The nature of experiment [4]: inhibition of 3D7 malaria parasite growth – strain 3D7 (AID 2306).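 Note: 0% = DMSO wells and 100% = chloroquine plus artemisinin control wells.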 The settings on record: P. falciparum 3D7 erythrocytic growth, LDH absorbance, 72 h; at 2 µM; active compounds read high.
For experiment [5], the target named is Calcium-dependent protein kinase 1 (Plasmodium falciparum (isolate 3D7)) (UniProt P62344). Kind of experiment: PfCDPK1 kinase inhibitors, biochemical, TCAMS library (AID 1159585; cut-off not given, nearly all actives have IC50 up to about 0.98 µM;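 note: inhibitors leave more ATP so luminescence rises with inhibition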). To be noted: recombinant PfCDPK1, Kinase-Glo ATP depletion luminescence. For orientation: Kinase-Glo reads ATP consumption through a luciferase reaction.
For experiment [6], the target named is Plasmodium falciparum protein kinase 6 (PK6, PF3D7_1337100) (UniProt Q8IDW1). Kind of experiment: PfPK6 kinase inhibitors, biochemical, TCAMS library (AID 1159586). The settings on record: recombinant PfPK6, Kinase-Glo ATP depletion luminescence.
Experiment [7] addresses Protein kinase 7 (PK7), Plasmodium falciparum 3D7 (PF3D7_0213400) (UniProt Q7YTF7). Kind of experiment: inhibition of Plasmodium PK7 catalytic activity – biochemical, TCAMS antimalarial set, Kinase-Glo luminescence (AID 1159587). To be noted: recombinant PfPK7, Kinase-Glo ATP depletion luminescence.
Experiment [8] concerns the target Calcium-dependent protein kinase 4 (Plasmodium falciparum (isolate 3D7)) (UniProt Q8IBS5). Nature of the experiment: PfCDPK4 kinase inhibitors, biochemical, TCAMS library (AID 1159588; cut-off not given, nearly all actives have IC50 up to about 0.91 µM). The settings on record: recombinant PfCDPK4, Kinase-Glo ATP depletion luminescence.

Chain of Protein kinase 7 (PK7), Plasmodium falciparum 3D7 (PF3D7_0213400) (Q7YTF7 1-343): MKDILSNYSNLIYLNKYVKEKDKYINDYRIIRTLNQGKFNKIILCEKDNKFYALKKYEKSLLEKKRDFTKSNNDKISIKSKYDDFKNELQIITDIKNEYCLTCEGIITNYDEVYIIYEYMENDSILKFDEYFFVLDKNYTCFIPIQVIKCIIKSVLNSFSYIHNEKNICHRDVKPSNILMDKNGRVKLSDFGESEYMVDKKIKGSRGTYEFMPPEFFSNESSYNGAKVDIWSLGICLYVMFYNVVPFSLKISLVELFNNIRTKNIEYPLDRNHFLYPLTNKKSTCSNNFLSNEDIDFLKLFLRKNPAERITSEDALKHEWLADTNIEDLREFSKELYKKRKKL
Chain of Calcium-dependent protein kinase 4 (Plasmodium falciparum (isolate 3D7)) (Q8IBS5 whole entry, looked up): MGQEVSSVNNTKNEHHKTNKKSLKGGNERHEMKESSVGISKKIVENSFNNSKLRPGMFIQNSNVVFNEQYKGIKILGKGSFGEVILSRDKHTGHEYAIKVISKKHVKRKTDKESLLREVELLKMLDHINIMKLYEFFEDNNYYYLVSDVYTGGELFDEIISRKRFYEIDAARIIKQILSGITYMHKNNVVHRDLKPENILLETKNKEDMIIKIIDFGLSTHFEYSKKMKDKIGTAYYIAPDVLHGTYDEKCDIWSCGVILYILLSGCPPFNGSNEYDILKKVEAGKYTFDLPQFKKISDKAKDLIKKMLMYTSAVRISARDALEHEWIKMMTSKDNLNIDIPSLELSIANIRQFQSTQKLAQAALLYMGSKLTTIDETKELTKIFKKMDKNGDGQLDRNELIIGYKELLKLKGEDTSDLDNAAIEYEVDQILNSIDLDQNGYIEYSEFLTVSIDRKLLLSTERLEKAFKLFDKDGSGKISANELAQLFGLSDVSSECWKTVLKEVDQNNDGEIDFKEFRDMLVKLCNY
Chain of Plasmodium falciparum protein kinase 6 (PK6, PF3D7_1337100) (Q8IDW1 1-305): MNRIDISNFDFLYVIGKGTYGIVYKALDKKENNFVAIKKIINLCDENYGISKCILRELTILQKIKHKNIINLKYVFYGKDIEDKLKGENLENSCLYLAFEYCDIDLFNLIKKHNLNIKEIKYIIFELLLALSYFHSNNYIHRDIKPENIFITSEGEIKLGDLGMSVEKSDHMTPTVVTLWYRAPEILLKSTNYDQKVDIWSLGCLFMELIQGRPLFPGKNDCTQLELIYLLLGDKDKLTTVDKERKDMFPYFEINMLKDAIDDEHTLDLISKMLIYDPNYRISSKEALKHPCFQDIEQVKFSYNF
Chain of Calcium-dependent protein kinase 1 (Plasmodium falciparum (isolate 3D7)) (P62344 whole entry, looked up): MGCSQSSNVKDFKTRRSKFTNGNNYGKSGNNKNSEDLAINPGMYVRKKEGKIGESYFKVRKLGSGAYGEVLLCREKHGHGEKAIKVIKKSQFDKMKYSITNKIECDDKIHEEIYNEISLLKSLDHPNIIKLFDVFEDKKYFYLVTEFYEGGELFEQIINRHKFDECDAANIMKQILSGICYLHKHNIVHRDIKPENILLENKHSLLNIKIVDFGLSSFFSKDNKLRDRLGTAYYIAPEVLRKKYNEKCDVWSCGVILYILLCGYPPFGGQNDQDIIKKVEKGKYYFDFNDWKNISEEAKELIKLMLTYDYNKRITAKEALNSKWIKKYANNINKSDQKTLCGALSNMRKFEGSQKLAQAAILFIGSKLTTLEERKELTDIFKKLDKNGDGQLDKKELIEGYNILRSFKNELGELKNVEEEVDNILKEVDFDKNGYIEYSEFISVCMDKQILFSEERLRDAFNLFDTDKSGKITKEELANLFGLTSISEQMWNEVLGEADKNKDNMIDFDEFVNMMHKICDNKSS
Chain of L-lactate dehydrogenase (Plasmodium falciparum (isolate CDC / Honduras)) (Q27743 whole entry, looked up): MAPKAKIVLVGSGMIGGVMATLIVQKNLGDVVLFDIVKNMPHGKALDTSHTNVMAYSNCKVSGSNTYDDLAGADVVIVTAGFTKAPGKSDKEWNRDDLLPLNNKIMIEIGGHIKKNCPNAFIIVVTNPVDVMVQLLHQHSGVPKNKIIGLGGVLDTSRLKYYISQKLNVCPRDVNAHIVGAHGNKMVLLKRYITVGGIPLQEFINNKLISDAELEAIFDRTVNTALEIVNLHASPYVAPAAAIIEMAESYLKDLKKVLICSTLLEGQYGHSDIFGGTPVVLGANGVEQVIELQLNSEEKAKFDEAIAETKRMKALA

Turning to `Cc1cc(C(=O)N(Cc2ccc(-c3ccc(CNCCc4ccc(S(C)(=O)=O)cc4)cn3)cc2)C(C)CN(C)C)ccc1[N+](=O)[O-]` (stereo not given), the growth inhibition in experiment [1] was 46%; in experiment [4] it was 99% (active). For the same compound, the results for the inhibition in experiment [2] and in experiment [3] were 17% and -1%, respectively. The result in experiment [5], in experiment [6], in experiment [7] and in experiment [8] was inactive.
`O=C(Nc1ccc2nccc(N3CCN4CCC[C@H]4C3)c2c1)c1ccc(Cl)c(Cl)c1`: the values for the growth inhibition in experiment [1] and in experiment [4] were 98% (active) and 101% (active), respectively. Further, the inhibition (as a rule, the relative decrease from the control value, in per cent) in experiment [2] is 18%; in experiment [3] it was -8%. The outcome in experiment [5], in experiment [6], in experiment [7] and in experiment [8] was inactive.
With `CC1(CCCCN2CCC(Cc3ccccc3)CC2)C(=O)Nc2ccccc21` (stereo not given), the values for the growth inhibition in experiment [1] and in experiment [4] were 28% and 100% (active), respectively. The inhibition is 66% (active) in experiment [2] and -8% in experiment [3]. Besides, the result in experiment [5], in experiment [6], in experiment [7] and in experiment [8] was inactive.
In the case of `Cc1ccc(Nc2nc3cc(Nc4ccnc(Nc5ccc(CS(C)(=O)=O)cc5)n4)ccc3o2)cc1`, the growth inhibition in experiment [1] was 66% (active); in experiment [4], 99% (active). The inhibition in experiment [2] was 54% (active); in experiment [3] it was 2%. In addition, the outcome in experiment [5], in experiment [6], in experiment [7] and in experiment [8] was inactive.
As for `O=C(NCCCCCN1CCC(c2c[nH]c3ccccc23)CC1)Nc1cccc(I)c1`, the figures for the growth inhibition in experiment [1] and in experiment [4] were 11% and 99% (active), respectively. Further, the inhibition was 70% (active) in experiment [2] and -8% in experiment [3]. Besides, the outcome in experiment [5], in experiment [6], in experiment [7] and in experiment [8] was inactive.
For `c1cc(CNCC2CCCO2)cc(-c2csc(-c3nc4ccccc4[nH]3)c2)c1` (stereo not given), the growth inhibition was 6% in experiment [1] and 91% (active) in experiment [4]. In addition, the values for the inhibition in experiment [2] and in experiment [3] were 5% and 2%, respectively. The result in experiment [5], in experiment [6], in experiment [7] and in experiment [8] was inactive.
Consider `COc1cc(NC(=O)/C=C/c2ccccc2Cl)cc(OCCN2CCC(O)(c3ccccc3)CC2)c1`, for which the growth inhibition in experiment [1] was 46%; in experiment [4], 102% (active). Further, the inhibition in experiment [2] was 48%; in experiment [3] it was -1%. Further, the result in experiment [5], in experiment [6], in experiment [7] and in experiment [8] was inactive.
Regarding `COc1cccc(NC(=O)Nc2c(-c3cccc(C(F)(F)F)c3)c(C(F)(F)F)nn2C)c1`, the figures for the growth inhibition in experiment [1] and in experiment [4] were 30% and 93% (active), respectively. Further, the figures for the inhibition in experiment [2] and in experiment [3] were 2% and 7%, respectively. Moreover, the result in experiment [5], in experiment [6], in experiment [7] and in experiment [8] was inactive.
Consider `Cc1[nH]c(C)c(-c2ccc(OCc3ccc(OC(F)(F)F)cc3)nc2)c(=O)c1Cl`, for which the growth inhibition in experiment [1] is 96% (active); in experiment [4], 98% (active). For the same compound, the inhibition was 3% in experiment [2] and -3% in experiment [3]. For the same compound, the outcome in experiment [5], in experiment [6], in experiment [7] and in experiment [8] was inactive.
Consider `CCN(CC)CCN(Cc1ccc(-c2ccc(C(F)(F)F)cc2)cc1)C(=O)Cn1cc(Cc2cnn(C)c2)c(=O)nc1/C=C/c1cccc(F)c1F`, for which the growth inhibition is 98% (active) in experiment [1] and 95% (active) in experiment [4]. For the same compound, the inhibition in experiment [2] is 11%; in experiment [3], -2%. The result in experiment [5], in experiment [6], in experiment [7] and in experiment [8] was inactive.
Consider `Nc1nccc2ccc(-c3ccc(Oc4ccccc4)cc3)cc12`, for which the growth inhibition was 80% (active) in experiment [1] and 98% (active) in experiment [4]. The inhibition in experiment [2] is 36%; in experiment [3], -3%. Also, the result in experiment [5], in experiment [6], in experiment [7] and in experiment [8] was inactive.
Consider `CC(CN1CCN(C)CC1)C(=O)Nc1cccc(-c2ccc(-c3nc4ccccc4[nH]3)cc2)c1` (stereo not given), for which the growth inhibition in experiment [1] is 38%; in experiment [4], 95% (active). The results for the inhibition in experiment [2] and in experiment [3] were 2% and -1%, respectively. Besides, the outcome in experiment [5], in experiment [6], in experiment [7] and in experiment [8] was inactive.
Turning to `Cc1cc(OCCCN2CCC(NS(=O)(=O)c3cccc(Br)c3)CC2)c2ccccc2n1`, the figures for the growth inhibition in experiment [1] and in experiment [4] were 28% and 95% (active), respectively. In addition, the inhibition in experiment [2] is 28%; in experiment [3], -2%. In addition, the result in experiment [5], in experiment [6], in experiment [7] and in experiment [8] was inactive.
On to `COc1ccc(NC(=O)NC2CCN(CCCCCNC(=O)/C=C/c3ccc(Cl)c(Cl)c3)C2)c(OC)c1` (stereo not given), for which the results for the growth inhibition in experiment [1] and in experiment [4] were 9% and 96% (active), respectively. Besides, the results for the inhibition in experiment [2] and in experiment [3] were 24% and -3%, respectively. Besides, the result in experiment [5], in experiment [6], in experiment [7] and in experiment [8] was inactive.
For the compound `O=C(Nc1ccc(Cl)cn1)c1sc2ccccc2c1O`, the growth inhibition in experiment [1] was 18%; in experiment [4], 99% (active). For the same compound, the inhibition in experiment [2] is 2%; in experiment [3], -3%. The outcome in experiment [5], in experiment [6], in experiment [7] and in experiment [8] was inactive.
For the compound `COc1ccccc1CNc1ccnc(NCCc2cccc(C(F)(F)F)c2)n1`, the results for the growth inhibition in experiment [1] and in experiment [4] were 68% (active) and 93% (active), respectively. Also, the values for the inhibition in experiment [2] and in experiment [3] were 39% and -4%, respectively. For the same compound, the result in experiment [5], in experiment [6], in experiment [7] and in experiment [8] was inactive.
Turning to `CCOc1cc(C(=O)NC2CC(C)(C)N(C)C(C)(C)C2)ccc1-c1nc2cc(Cl)c(Cl)cc2[nH]1`, the values for the growth inhibition in experiment [1] and in experiment [4] were 49% and 101% (active), respectively. Further, the inhibition was 64% (active) in experiment [2] and 4% in experiment [3]. For the same compound, the outcome in experiment [5], in experiment [6], in experiment [7] and in experiment [8] was inactive.
As for `COc1cccc(CNC(=O)[C@H]2CNCCN2C(=O)CCCc2ccccc2)c1`, the growth inhibition in experiment [1] is 95% (active); in experiment [4], 91% (active). For the same compound, the inhibition in experiment [2] was 56% (active); in experiment [3], 2%. Moreover, the outcome in experiment [5], in experiment [6], in experiment [7] and in experiment [8] was inactive.
On to `N#Cc1ccc(-c2ccc(OCC(O)CN3CCCN(Cc4cccc(O)c4Cl)CC3)cc2)cc1` (stereo not given), for which the growth inhibition in experiment [1] was 66% (active); in experiment [4] it was 98% (active). For the same compound, the inhibition in experiment [2] was 3%; in experiment [3], -6%. Moreover, the result in experiment [5], in experiment [6], in experiment [7] and in experiment [8] was inactive.
Take `CC1CCCN1Cc1cccc(-c2ccc(C(=O)NCCOc3ccccc3)s2)c1` (stereo not given): the values for the growth inhibition in experiment [1] and in experiment [4] were 0% and 83% (active), respectively. The inhibition in experiment [2] was 26%; in experiment [3], -3%. The result in experiment [5], in experiment [6], in experiment [7] and in experiment [8] was inactive.
